Experiments:
Conditions in all cases: concentration: 1 μM, replicates: in singlicate; n = 1
DMPK2 = system: T1, DMPK2
T1 construct: gene CDC42BPG

DMPK = system: DMPK
DRAK1 = system: T2, DRAK1
T2 construct: gene STK17A

DRAK2 = system: T3, DRAK2
T3 construct: gene STK17B

DYRK1A = system: DYRK1A
DYRK1B = system: DYRK1B
DYRK2 = system: DYRK2
EGFR = system: EGFR
EIF2AK1 = system: EIF2AK1
EPHA1 = system: EPHA1
EPHA2 = system: EPHA2
EPHA3 = system: EPHA3
EPHA4 = system: EPHA4
EPHA5 = system: EPHA5
EPHA6 = system: EPHA6
EPHA7 = system: EPHA7
EPHA8 = system: EPHA8
EPHB1 = system: EPHB1
EPHB2 = system: EPHB2
EPHB3 = system: EPHB3
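Note: KINOMEscan kinase panel screen.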

Row | Compound | %Inh (DMPK2) [%] | %Inh (DMPK) [%] | %Inh (DRAK1) [%] | %Inh (DRAK2) [%] | %Inh (DYRK1A) [%] | %Inh (DYRK1B) [%] | %Inh (DYRK2) [%] | %Inh (EGFR) [%] | %Inh (EIF2AK1) [%] | %Inh (EPHA1) [%] | %Inh (EPHA2) [%] | %Inh (EPHA3) [%] | %Inh (EPHA4) [%] | %Inh (EPHA5) [%] | %Inh (EPHA6) [%] | %Inh (EPHA7) [%] | %Inh (EPHA8) [%] | %Inh (EPHB1) [%] | %Inh (EPHB2) [%] | %Inh (EPHB3) [%]
1 | Nc1cccc(-c2ccc3c(N)n[nH]c3c2)n1 [GSK2192730] | 0 | 0 | 68 | 0 | 25 | 21 | 52 | 0 | 0 | 14 | 0 | 4 | 5 | 0 | 0 | 8 | 8 | 9 | 0 | 1
2 | CC(=O)c1cccc(NC(=O)NC2CCN(c3ccnc(Nc4ccc(F)cc4)n3)C2)c1 (stereo not drawn) [GSK1379710] | 6 | 0 | 6 | 0 | 0 | 27 | 17 | 18 | 0 | 7 | 0 | 19 | 6 | 0 | 7 | 6 | 14 | 8 | 11 | 7
3 | Cc1cnc(N)c(/C=C/c2cncc(C(=O)NCCc3ccc(Cl)cc3Cl)c2)c1.Cl [GSK190937] | 3 | 0 | 18 | 0 | 8 | 15 | 4 | 0 | 0 | 0 | 8 | 16 | 6 | 0 | 0 | 6 | 10 | 5 | 0 | 6
4 | CC(C)c1ccc(O)cc1Nc1ccnc2ccc(C(F)(F)F)cc12 [GW482059] | 0 | 0 | 10 | 0 | 13 | 16 | 8 | 37 | 3 | 6 | 0 | 0 | 19 | 0 | 20 | 0 | 3 | 9 | 0 | 13
5 | CSc1ccc(-c2nc3n(c2-c2ccncc2)CCC3)cc1 [SKF-105561] | 0 | 0 | 1 | 0 | 3 | 0 | 0 | 7 | 0 | 12 | 0 | 5 | 14 | 0 | 0 | 9 | 0 | 0 | 0 | 8
6 | Cn1cncc1-c1cc2c(Nc3ccc(OCc4ccccc4)cc3)ncnc2cn1 [GW281179] | 0 | 0 | 93 | 5 | 19 | 21 | 3 | 100 | 0 | 14 | 13 | 0 | 6 | 0 | 14 | 9 | 11 | 21 | 0 | 25
7 | Nc1ncnc2occ(-c3ccc4c(c3)CCN4C(=O)Cc3cc(F)ccc3F)c12 [GSK2645446] | 51 | 7 | 0 | 0 | 6 | 0 | 0 | 18 | 0 | 11 | 0 | 12 | 0 | 0 | 0 | 0 | 0 | 0 | 6 | 0
8 | Cc1ccc(NC(=O)c2ccc(Cl)cc2)cc1-c1ccc(C(=O)Nc2ccncc2)cc1 [GSK1398467] | 0 | 0 | 5 | 0 | 4 | 0 | 0 | 33 | 0 | 19 | 9 | 81 | 11 | 0 | 0 | 4 | 18 | 19 | 7 | 8
9 | Cc1ccc(NC(=O)Nc2ccccc2)cc1-c1ccc(C(=O)Nc2ccncc2)cc1 [GSK1398471] | 9 | 0 | 9 | 0 | 9 | 0 | 14 | 10 | 0 | 24 | 17 | 4 | 32 | 0 | 15 | 5 | 36 | 11 | 13 | 15
10 | COc1ccc(CSc2nnc(-c3ccc4c(c3)CCO4)o2)cc1 | 0 | 0 | 0 | 3 | 0 | 35 | 0 | 0 | 0 | 0 | 0 | 1 | 18 | 0 | 6 | 0 | 0 | 0 | 0 | 12
11 | Cc1ccccc1-c1cc(-c2c[nH]nc2-c2ccccn2)ccn1 [GW680061] | 0 | 0 | 2 | 0 | 14 | 0 | 0 | 38 | 0 | 3 | 10 | 0 | 11 | 0 | 11 | 14 | 22 | 0 | 15 | 9
12 | Cc1ccc(NC(=O)Nc2ccc(Cl)c(C(F)(F)F)c2)cc1-c1ccc(C(=O)Nc2ccncc2)cc1 [GSK1398470] | 12 | 0 | 0 | 0 | 12 | 19 | 29 | 25 | 78 | 6 | 17 | 19 | 7 | 7 | 20 | 15 | 26 | 23 | 17 | 19
13 | COc1ccc(Nc2nccc(N3CCC(NC(=O)C(C)c4ccc(Cl)cc4)CC3)n2)cc1 (stereo not drawn) [GSK1379812] | 6 | 1 | 0 | 0 | 99.2 | 0 | 19 | 0 | 0 | 0 | 7 | 5 | 0 | 0 | 0 | 0 | 9 | 34 | 71 | 1
14 | CC[C@@H]1CO[C@H](C(=O)Nc2ccccc2)CN1c1cc(-c2ccc3c(N)n[nH]c3c2)nc(NC)n1 [GSK2376236] | 5 | 0 | 95.3 | 68 | 1 | 0 | 12 | 71 | 0 | 3 | 21 | 13 | 6 | 0 | 9 | 2 | 9 | 8 | 14 | 16
15 | O=c1cc(N2CCOCC2)nc2n(Cc3ccccc3F)ccn12 [GSK2297428] | 0 | 0 | 0 | 0 | 6 | 0 | 9 | 18 | 0 | 3 | 21 | 0 | 5 | 0 | 0 | 3 | 9 | 5 | 0 | 7
16 | Fc1ccc(-c2nn3cccc(F)c3c2-c2ccncc2)cc1 [GW475620] | 81 | 28 | 0 | 17 | 7 | 0 | 0 | 52 | 0 | 22 | 12 | 2 | 15 | 13 | 38 | 0 | 4 | 8 | 0 | 31
17 | CCCCc1nn2ncccc2c1-c1ccnc(NC2CC2)n1 [GW684374] | 0 | 0 | 0 | 0 | 12 | 3 | 6 | 26 | 0 | 11 | 0 | 0 | 0 | 0 | 0 | 0 | 9 | 13 | 0 | 0
18 | Cc1nccc(-c2c(-c3ccc(F)cc3)ncn2CCCN2CCOCC2)n1.Cl [SB-282975] | 9 | 22 | 14 | 22 | 17 | 34 | 0 | 17 | 14 | 24 | 16 | 0 | 4 | 10 | 8 | 9 | 10 | 15 | 15 | 3
19 | CNc1nc(-c2ccc3c(N)n[nH]c3c2)cc(N2C[C@@H](C(=O)Nc3ccccc3)CC[C@H]2C)n1 [GSK2298859] | 13 | 0 | 97.6 | 80 | 15 | 0 | 10 | 31 | 0 | 14 | 0 | 18 | 8 | 0 | 0 | 1 | 5 | 0 | 0 | 9
20 | O=c1cc(N2CCOCC2)nc2n(Cc3cccc(Cl)c3Cl)c3ccccc3n12 [GSK2299009] | 24 | 10 | 3 | 0 | 28 | 15 | 16 | 30 | 24 | 14 | 8 | 5 | 14 | 1 | 6 | 19 | 25 | 26 | 61 | 20
21 | Cc1cccc2c(-c3ccncn3)c(-c3ccc(F)cc3)nn12 [GW515532] | 24 | 0 | 0 | 0 | 23 | 0 | 13 | 47 | 0 | 16 | 0 | 0 | 2 | 0 | 21 | 0 | 13 | 1 | 0 | 2

Reference: article PMC5540273 (PLoS ONE, 2017)
